# Assay results taken from PubChem BioAssay (NCI).
# The panel holds about 83,000 compounds, 20% with a hit somewhere; the sample as a whole holds those more often.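 96-well plates, one dose, 48 hours. Percent growth reported; active if below 10.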 Active and inactive are the calls of the source.
# Test system: HL-60(TB) leukemia
# Test: NCI-60 one-dose screen, 48 h (100 = growth as untreated, 0 = no growth, -100 = all killed)
# Conditions: 10 µM unless noted
row,Compound,growth
1,ClC1=NC(Cl)C(Cl)=N/C1=N\c1ncn[nH]1 (stereo not given),-64.6% (active)
2,COc1cc2c(=O)n(CC3CCCCC3)c3c4cc[nH]c4ncc3c2cc1OC,42.9% (inactive)
3,CNCc1ccccc1CN(CC(=O)Nc1ccc2c(c1)CC1(C2)C(=O)Nc2ncccc21)C(=O)C(C)(C)C (stereo not given),100% (inactive)
4,O=C1CC(c2ccc(O)c(O)c2)Oc2cc(O)c([C@@H]3O[C@H](CO)[C@@H](O)[C@H](O)[C@H]3O)c(O)c21 (stereo not given in full),99.6% (inactive)
5,COc1ccc(C2=CC(c3cc(OC)c(OC)c(OC)c3)n3ncnc3N2)cc1 (stereo not given),-29.9% (active)
6,COc1cc(/C=N/N(C)C)ccc1O,86.5% (inactive)
7,CC(=O)O[C@@H]1C[C@]2(C(C)C)O[C@@]1(C)[C@@H]1CCC(C)=C1[C@@H]2OC(=O)/C=C/c1ccccc1,78.8% (inactive)
8,COc1ccc(C(=O)/C=C/c2ccc(C)cc2)cc1OC,58.4% (inactive)
9,Cc1c2c(c(C)c3c1oc1cc(O)ccc13)C(=O)N(CCN1CCCCC1)C2=O,99.3% (inactive)
10,O=C(Nc1ccccc1O)c1ccc(NS(=O)(=O)c2cccc3cccnc23)cc1,-12.2% (active)
11,COc1ccc(/C=C\c2cc(OC)c(OC)c(OC)c2)cc1OCC(=O)Nc1ccc2nc(C)sc2c1,-5.19% (active)
12,N#Cc1c(-c2ccc(Cl)cc2)nc(N=Nc2c(O)[nH]c3ccc(Cl)cc23)nc1N1CCOCC1,104% (inactive)
13,CCN(CC)c1ccc(C(=N)c2ccc(N(C)C)cc2)cc1,11.1% (inactive)
14,Cc1sc2nc(NCCc3cccs3)[nH]c(=O)c2c1C,102% (inactive)
15,Cc1cc(SC#N)ncn1,102% (inactive)
16,COc1cc(-c2ccc[nH]2)[nH]c1/C=C1\N=C(C)C(CC(=O)OCC(C)(C)C)=C1C,-44.5% (active)
17,CN(C)N=Nc1nn(C(=O)Nc2ccc(Cc3ccccc3)cc2)c2ccccc12,21.4% (inactive)
18,C#CC[C@H](N)C(=O)O,99.9% [20 µM] (inactive)
19,COc1ccc(O)c(-c2cc(-c3ccccc3)c(C#N)c(=O)[nH]2)c1,112% (inactive)
20,O=C(N=Nc1c(O)[nH]c2ccccc12)c1cc(-c2ccccc2)on1,97.5% (inactive)

row,Compound,growth
1,Cc1cc(C)c(O)c(CNCCCCCCNCc2cc(C)cc(C)c2O)c1,-43% (active)
2,CC1=C(C)C(=O)C(Nc2cccc(C(=O)OC(C)(C)C)c2)=C(Br)C1=O,54.9% (inactive)
3,COc1ccc(Cn2c(C(N)=O)cc3c2-c2nc(N)ncc2CCC3)cc1,121% (inactive)
4,CC(=O)c1ccc(-n2cc(CN3CCN(c4cc5c(cc4F)c(=O)c(C(=O)O)cn5C4CC4)CC3)nn2)cc1,99% (inactive)
5,C=C1CC2(OC1=O)C(=O)N(CCCN1C(=O)C3(CC(=C)C(=O)O3)c3ccccc31)c1ccccc12 (stereo not given),-26.5% (active)
6,COc1cc2c(c(OC)c1)C1c3ccccc3NC(=O)N1CC2 (stereo not given),-3.91% (active)
7,Oc1c(I)cc(I)cc1CNCCN(Cc1ccccn1)Cc1ccccn1,-31.5% (active)
8,C/C(=C\CCc1ccsc1)CC/C=C(\C)CCCN1CCSCC1,67.7% (inactive)
9,COc1ccc(/C=C/C(=O)c2ccc(Nc3nc(NCCO)nc(Nc4ccc(Cl)cc4)n3)cc2)cc1,94% (inactive)
10,CC(=NCc1ccccc1)c1ccc(O)cc1O,102% (inactive)
11,CCCCC[C@H]1C/C=C2/C(=O)C=C[C@@H]2C/C=C\CCCC(=O)O[C@@H](CCCCC)C/C=C2/C(=O)C=C[C@@H]2C/C=C\CCCC(=O)O1,-47.6% (active)
12,CS(=O)(=O)c1nccc(-c2c(-c3cccc(OCCN4CCOCC4)c3)nc3sccn23)n1,66.4% (inactive)
13,COc1ccc(CNCCN2C(=O)c3ccc4c5c(ccc(c35)C2=O)C(=O)N(CCNCc2ccc(OC)cc2)C4=O)cc1,-63.4% (active)
14,COc1cc(OC)c(C(=O)/C=C/c2cccc(C(F)(F)F)c2)c(OC)c1,-26.6% (active)
15,COc1ccc(-c2csc(C3=C(O)CN(C(C)C)C3=N)n2)cc1OC,76.4% (inactive)
16,COc1ccc(-c2nn(-c3cccc(NC(=O)Nc4cc(C(F)(F)F)cc(C(F)(F)F)c4)c3)cc2-c2ccncc2)cc1Cl,-25.4% (active)
17,Cc1ccccc1NC(=O)c1cc2ccccc2cc1O,0.175% (active)
18,COc1ccc(C2=NN(C(C)=O)C(c3cn(-c4ccccc4)nc3-c3ccc(Cl)cc3)C2)cc1 (stereo not given),3.16% (active)
19,COc1cc(C2=NNC(c3ccc(N(C)C)cc3)C2)cc(OC)c1OC (stereo not given),-33.6% (active)
20,COP(=O)(OC)/C(=N\NS(=O)(=O)c1ccc(C)cc1)c1ccccc1,100% (inactive)
